Measured values taken from PubChem BioAssay (NCATS).
Activity calls are given as the source filed them. Calls follow the shape of the full dose curve.

Test: qHTS drug screen for cell cycle checkpoint inhibitors in PARPi-resistant BRCA-mutant ovarian cancer cell lines. (AID 1963452)
Details: PEO1/OlaR viability, CellTiter-Glo luminescence, 96 h, stronger effect = lower value
Summary of the method: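 PEO1, PEO4 and PEO1/OlaR ovarian cancer cells, 600 per well, exposed 96 h at 37C to a dilution series. Viability read by CellTiter-Glo luminescence, normalized to DMSO and empty wells; activity summarized as Z-AUC.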

[1] = measured here: PEO1 parental Z-AUC

Structure (SMILES): CC1CCN(c2cc(N3CCN(C)CC3)ccc2NC(=O)c2cc(C#N)c[nH]2)CC1
- Z-AUC: -1.13 (inactive)
- Z-AUC [1]: -0.115
- Z-AUC (measured here: PEO4 Z-AUC): 0.801

Structure (SMILES): Cc1c(C(=O)Nc2ccc(N3C[C@@H](C)O[C@@H](C)C3)nc2)cccc1-c1ccc(OC(F)(F)F)cc1
- Z-AUC: 0.823 (inactive)
- Z-AUC [1]: 1.06
- Z-AUC (measured here: PEO4 Z-AUC): 0.91

Structure (SMILES): CCCCc1ccc(NS(=O)(=O)c2ccc(C)c(C(=O)N3CCN(c4cccc(C)c4C)CC3)c2)cc1
- Z-AUC: 1.4 (inactive)
- Z-AUC [1]: 1.5
- Z-AUC (measured here: PEO4 Z-AUC): 1.44

Structure (SMILES): C[C@@H](NC(=O)c1ncnc(N)c1Cl)c1ncc(C(=O)Nc2cc(C(F)(F)F)c(Cl)cn2)s1
- Z-AUC: 0.509 (inactive)
- Z-AUC [1]: 0.52
- Z-AUC (measured here: PEO4 Z-AUC): 0.658
